# Results filed as inconclusive are left out. Where a call stands in place of a potency, no number is given. The source made the active and inactive calls. Unless noted, calls come from the whole dose curve; as a rule, active = well fitted curve in the direction sought with a large enough effect; inconclusive = small, poorly fitted or top-dose-only effect, or another doubt; inactive = no such curve, though single readings can be large; an effect the other way counts as inactive or inconclusive.
# Legend:
# [1] = molecular target: Peptidyl-prolyl cis-trans isomerase NIMA-interacting 1 (Homo sapiens) (UniProt Q13526); experiment: qHTS Validation Assay to Find Inhibitors of Pin1 (AID 504536; active = well fitted inhibition curve with a large enough effect in the polarisation, with a control signal flat, not every such curve was filed as active; the % refers to the polarisation)
# Sequence of Peptidyl-prolyl cis-trans isomerase NIMA-interacting 1 (Homo sapiens) (Q13526 whole entry, looked up): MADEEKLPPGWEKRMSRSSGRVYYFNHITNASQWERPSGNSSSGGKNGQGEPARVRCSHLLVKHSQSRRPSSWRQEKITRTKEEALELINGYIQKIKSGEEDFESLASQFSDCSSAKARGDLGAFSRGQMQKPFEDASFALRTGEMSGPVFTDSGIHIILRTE
# Summary of the method: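 Fluorescence polarization competition: compounds (titration) displace HiFluor-488-labeled Pin1-1b peptide from Pin1 (0.3 uM final) in pH 7.5 HEPES buffer with DTT, 10 min at room temperature; %Activity normalized to no-enzyme wells, curves fitted.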
# [2] = molecular target: Phosphoglycerate kinase, glycosomal (Trypanosoma brucei brucei) (UniProt P07378); experiment: qHTS Validation Assay to Find Inhibitors of Phosphoglycerate Kinase (AID 504547)
# Sequence of Phosphoglycerate kinase, glycosomal (Trypanosoma brucei brucei) (P07378 whole entry, looked up): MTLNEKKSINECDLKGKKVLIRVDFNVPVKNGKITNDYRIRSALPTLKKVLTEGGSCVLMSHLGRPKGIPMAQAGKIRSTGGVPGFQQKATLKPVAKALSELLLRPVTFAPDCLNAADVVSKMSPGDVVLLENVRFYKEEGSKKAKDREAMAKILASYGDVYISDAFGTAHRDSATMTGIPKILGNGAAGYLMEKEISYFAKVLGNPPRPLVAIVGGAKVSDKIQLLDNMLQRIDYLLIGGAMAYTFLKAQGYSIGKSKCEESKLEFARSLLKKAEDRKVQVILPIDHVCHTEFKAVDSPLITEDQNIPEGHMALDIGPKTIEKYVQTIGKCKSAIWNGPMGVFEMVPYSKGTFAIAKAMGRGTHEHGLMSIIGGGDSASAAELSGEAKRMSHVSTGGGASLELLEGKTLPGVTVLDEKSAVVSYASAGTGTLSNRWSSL
# Summary of the method: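 PGK activity was coupled to GAPDH (100nM final), which generates the unstable substrate 1,3-bisphosphoglycerate in-well. Reactions ran 60 minutes at room temperature in 100mM TEA pH 7.6, 5mM MgCl2, 0.01% Tween-20, then Kinase-Glo Plus luminescence was read.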
# [3] = molecular target: phosphoglycerate mutase (Leishmania major) (UniProt Q4Q090); experiment: qHTS Validation Assay to Find Inhibitors of Phosphoglycerate Mutase (AID 504548); settings: Potency: inhibition qHTS;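 note: end-point luminescence from Kinase-GloPlus after the PGAM reaction; series mostly up to about 58 µM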
# Sequence of phosphoglycerate mutase (Leishmania major) (Q4Q090 1-553): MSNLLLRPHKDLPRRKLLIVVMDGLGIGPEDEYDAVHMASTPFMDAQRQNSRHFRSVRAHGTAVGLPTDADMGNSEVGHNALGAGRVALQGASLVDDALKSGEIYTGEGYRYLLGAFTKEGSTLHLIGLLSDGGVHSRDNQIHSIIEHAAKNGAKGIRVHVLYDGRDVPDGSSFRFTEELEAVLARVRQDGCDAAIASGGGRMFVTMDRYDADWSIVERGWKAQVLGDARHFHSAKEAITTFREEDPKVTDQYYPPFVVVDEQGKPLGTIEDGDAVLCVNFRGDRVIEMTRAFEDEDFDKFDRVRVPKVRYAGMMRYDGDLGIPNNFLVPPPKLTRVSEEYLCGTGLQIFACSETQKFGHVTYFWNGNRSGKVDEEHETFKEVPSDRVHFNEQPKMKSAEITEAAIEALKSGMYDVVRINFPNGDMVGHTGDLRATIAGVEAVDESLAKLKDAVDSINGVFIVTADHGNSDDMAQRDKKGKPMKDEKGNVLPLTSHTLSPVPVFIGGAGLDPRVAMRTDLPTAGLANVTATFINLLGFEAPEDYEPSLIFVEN
# Summary of the method: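 Inhibition of L. major PGAM was assessed by Kinase-GloPlus luminescence following a 45-minute room-temperature reaction with enzyme at 1.25nM final.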
# [4] = molecular target: Ubiquitin carboxyl-terminal hydrolase 1 (Homo sapiens) (UniProt O94782); experiment: Inhibitors of USP1/UAF1: Pilot qHTS (AID 504865); note: nearly all actives have a fitted effect of over 35% in size; note: potency is the fitted concentration of half-maximal effect
# Sequence of Ubiquitin carboxyl-terminal hydrolase 1 (Homo sapiens) (O94782 whole entry, looked up): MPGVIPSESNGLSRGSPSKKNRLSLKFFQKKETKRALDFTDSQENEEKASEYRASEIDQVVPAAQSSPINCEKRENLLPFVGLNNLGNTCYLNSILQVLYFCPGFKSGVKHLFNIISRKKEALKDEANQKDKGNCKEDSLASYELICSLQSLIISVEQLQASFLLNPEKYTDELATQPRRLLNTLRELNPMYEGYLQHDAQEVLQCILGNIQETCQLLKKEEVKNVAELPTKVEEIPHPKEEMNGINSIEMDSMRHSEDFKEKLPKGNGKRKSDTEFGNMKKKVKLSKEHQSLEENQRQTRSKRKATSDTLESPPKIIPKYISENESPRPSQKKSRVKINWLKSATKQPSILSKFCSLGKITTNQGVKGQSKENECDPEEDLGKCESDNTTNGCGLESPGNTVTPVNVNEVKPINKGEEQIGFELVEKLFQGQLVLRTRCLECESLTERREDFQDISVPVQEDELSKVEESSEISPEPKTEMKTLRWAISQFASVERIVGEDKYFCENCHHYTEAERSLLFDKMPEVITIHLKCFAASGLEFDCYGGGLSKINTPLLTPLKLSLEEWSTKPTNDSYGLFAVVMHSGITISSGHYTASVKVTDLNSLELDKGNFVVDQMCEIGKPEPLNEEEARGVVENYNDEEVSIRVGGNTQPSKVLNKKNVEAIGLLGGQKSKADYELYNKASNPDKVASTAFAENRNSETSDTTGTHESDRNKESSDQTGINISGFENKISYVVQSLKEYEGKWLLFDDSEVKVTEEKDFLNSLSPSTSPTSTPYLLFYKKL
# Summary of the method: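 In 50mM HEPES pH 7.8 containing 0.5mM EDTA, 1mM TCEP, 0.1 mg/ml BSA and 0.01% Tween-20, 1nM USP1/UAF1 is exposed to compound for 15 min, then Ub-Rho (150nM final) is added and fluorescence is read over time.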
# [5] = qHTS for Inhibitors of ATXN expression: Validation of Cytotoxic Assay (AID 588349)
# Summary of the method: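 Read-out: ATP-based luminescence (CellTiter Glo) reflecting viability of HEK293 cells after 72 hr incubation at 37 degrees C with a concentration series of each compound.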
# [6] = qHTS for Inhibitors of ATXN expression: Validation (AID 588378); note: nearly all actives have a fitted effect of over 75% in size; note: potency is the fitted concentration of half-maximal effect
# Summary of the method: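 Compounds were pinned onto attached HEK293 cells carrying an ATXN2-firefly luciferase construct and incubated 24 hrs at 37 degrees C. Each well then received a fluorescent viability reagent followed by luciferase substrate for end-point luminescence.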
# [7] = molecular target: DNA dC->dU-editing enzyme APOBEC-3G (Homo sapiens) (UniProt Q9HC16); experiment: qHTS for inhibitors of Vif-A3G interactions: Validation (AID 588379)
# Sequence of DNA dC->dU-editing enzyme APOBEC-3G (Homo sapiens) (Q9HC16 whole entry, looked up): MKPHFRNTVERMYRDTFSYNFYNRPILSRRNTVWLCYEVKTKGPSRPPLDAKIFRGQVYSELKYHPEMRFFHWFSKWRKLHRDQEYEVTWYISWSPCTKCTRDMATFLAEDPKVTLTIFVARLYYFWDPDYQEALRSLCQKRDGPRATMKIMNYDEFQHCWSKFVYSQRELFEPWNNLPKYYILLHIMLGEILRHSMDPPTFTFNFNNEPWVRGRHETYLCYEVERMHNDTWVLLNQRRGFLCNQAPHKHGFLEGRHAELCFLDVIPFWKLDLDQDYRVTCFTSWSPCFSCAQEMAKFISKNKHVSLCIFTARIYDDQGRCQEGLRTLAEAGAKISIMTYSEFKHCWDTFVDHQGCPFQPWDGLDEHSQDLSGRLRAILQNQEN
# Summary of the method: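 HeLa cells stably expressing Vif and A3G-eYFP, 700 cells/well, incubated overnight at 37 deg C, then exposed to compound overnight at 37 deg C. Inhibition of Vif-mediated degradation read as increased yellow fluorescence (Ex 488/Em 500-530) by laser-scanning cytometry.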
# [8] = molecular target: Estrogen receptor (Homo sapiens) (UniProt P03372); experiment: qHTS assay for small molecule antagonists of estrogen receptor alpha signaling (AID 588513; active = well fitted curve in the direction sought with a large enough effect in the signal ratio, with a control signal flat, not every such curve was filed as active; the % refers to the signal ratio)
# Sequence of Estrogen receptor (Homo sapiens) (P03372 whole entry, looked up): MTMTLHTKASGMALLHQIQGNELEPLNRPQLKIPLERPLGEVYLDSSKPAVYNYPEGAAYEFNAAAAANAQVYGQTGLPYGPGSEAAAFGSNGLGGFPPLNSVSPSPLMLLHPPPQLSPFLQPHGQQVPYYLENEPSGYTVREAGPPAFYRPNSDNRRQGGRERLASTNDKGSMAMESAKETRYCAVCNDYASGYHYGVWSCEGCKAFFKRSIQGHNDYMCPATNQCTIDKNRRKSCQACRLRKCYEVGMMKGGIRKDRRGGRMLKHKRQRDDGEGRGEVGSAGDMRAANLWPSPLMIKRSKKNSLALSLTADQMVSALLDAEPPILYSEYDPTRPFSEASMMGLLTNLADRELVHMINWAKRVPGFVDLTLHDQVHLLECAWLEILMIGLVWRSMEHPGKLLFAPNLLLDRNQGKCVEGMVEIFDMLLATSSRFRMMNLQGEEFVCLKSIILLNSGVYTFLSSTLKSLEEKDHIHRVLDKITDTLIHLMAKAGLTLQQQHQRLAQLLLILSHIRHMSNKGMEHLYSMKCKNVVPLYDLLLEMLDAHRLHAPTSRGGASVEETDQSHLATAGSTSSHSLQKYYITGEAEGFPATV
# Summary of the method: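 Fluorescence from CCF4 substrate after 2 h at room temperature gave reporter activity; cells had been exposed to compound and 0.5nM 17-beta-estradiol for 18 h at 37 C. Hill-equation fitting yielded IC50 and maximal response.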
# [9] = molecular target: Estrogen receptor (Homo sapiens) (UniProt P03372); experiment: qHTS assay for small molecule agonists of estrogen receptor alpha signaling (AID 588514; calls by dose curve; note: nearly all actives have a fitted effect of over 70% in size)
# Summary of the method: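 Cells were plated at 5000/well, incubated 4 hrs at 37 C, dosed with compound titration series, incubated 18 hrs at 37 C, loaded with CCF4 dye for 2 hrs at RT, then fluorescence was read.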
# [10] = molecular target: Bile acid receptor (Homo sapiens) (UniProt Q96RI1); experiment: qHTS assay for small molecule antagonists of farnesoid X receptor signaling (AID 588526; calls by dose curve)
# Sequence of Bile acid receptor (Homo sapiens) (Q96RI1 whole entry, looked up): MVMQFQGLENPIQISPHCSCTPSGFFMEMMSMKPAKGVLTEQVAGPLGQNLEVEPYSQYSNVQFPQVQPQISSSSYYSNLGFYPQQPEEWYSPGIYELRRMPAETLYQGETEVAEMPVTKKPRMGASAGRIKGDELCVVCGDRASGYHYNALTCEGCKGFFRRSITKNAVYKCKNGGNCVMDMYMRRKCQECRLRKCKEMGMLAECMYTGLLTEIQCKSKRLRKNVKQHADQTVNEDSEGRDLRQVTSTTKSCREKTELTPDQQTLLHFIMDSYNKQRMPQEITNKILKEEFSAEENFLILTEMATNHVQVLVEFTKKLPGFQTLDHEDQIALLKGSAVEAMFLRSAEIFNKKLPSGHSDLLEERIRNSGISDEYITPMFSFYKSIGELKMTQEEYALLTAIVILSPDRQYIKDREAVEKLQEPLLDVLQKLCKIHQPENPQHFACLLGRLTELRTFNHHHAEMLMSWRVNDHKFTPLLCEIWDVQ
# Summary of the method: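 Antagonist mode: titrated compounds tested against chenodeoxycholic acid stimulation (normalized to 50 uM CDCA and DMSO) in GeneBLAzer HEK293T cells for 16 h. Beta-lactamase read by CCF4 fluorescence; IC50 from Hill fits.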
# [11] = molecular target: Glucocorticoid receptor (Homo sapiens) (UniProt P04150); experiment: qHTS assay for small molecule agonists of glucocorticoid receptor signaling (AID 588532; active = well fitted curve in the direction sought with a large enough effect in the signal ratio, with a control signal flat; the % refers to the signal ratio); settings: HeLa MMTV-bla, beta-lactamase ratio, agonist, 18 h; stronger effect = higher value; percent of dexamethasone control, DMSO zero
# Sequence of Glucocorticoid receptor (Homo sapiens) (P04150 whole entry, looked up): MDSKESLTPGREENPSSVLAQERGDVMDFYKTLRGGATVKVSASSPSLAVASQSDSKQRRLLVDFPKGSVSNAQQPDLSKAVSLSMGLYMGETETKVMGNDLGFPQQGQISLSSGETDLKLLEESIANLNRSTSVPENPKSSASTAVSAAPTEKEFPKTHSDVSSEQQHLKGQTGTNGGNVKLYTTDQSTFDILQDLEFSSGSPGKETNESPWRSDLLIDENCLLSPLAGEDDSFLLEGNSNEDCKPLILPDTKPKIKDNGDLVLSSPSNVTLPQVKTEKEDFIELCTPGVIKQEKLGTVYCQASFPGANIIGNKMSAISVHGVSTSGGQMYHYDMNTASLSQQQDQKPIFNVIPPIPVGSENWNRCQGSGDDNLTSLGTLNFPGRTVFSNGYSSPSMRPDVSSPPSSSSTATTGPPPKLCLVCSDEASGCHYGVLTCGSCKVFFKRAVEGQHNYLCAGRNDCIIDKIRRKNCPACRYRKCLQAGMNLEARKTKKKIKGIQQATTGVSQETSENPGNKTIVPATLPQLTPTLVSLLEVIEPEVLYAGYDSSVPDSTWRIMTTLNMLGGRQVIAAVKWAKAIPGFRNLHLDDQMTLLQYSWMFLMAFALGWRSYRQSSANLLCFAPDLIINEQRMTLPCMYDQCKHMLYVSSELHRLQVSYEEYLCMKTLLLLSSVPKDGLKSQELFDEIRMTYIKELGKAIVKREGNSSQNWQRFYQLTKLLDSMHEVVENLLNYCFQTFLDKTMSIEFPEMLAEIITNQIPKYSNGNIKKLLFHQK
# Summary of the method: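 Cells were plated and rested 3-5 h at 37 C, compounds were added in titration and incubated 18 h, then CCF4 substrate was loaded for 2 h at RT before reading blue/green fluorescence. EC50 came from Hill-equation fitting.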
# [12] = molecular target: Glucocorticoid receptor (Homo sapiens) (UniProt P04150); experiment: qHTS assay for small molecule antagonists of glucocorticoid receptor signaling (AID 588533; active = well fitted inhibition curve with a large enough effect in the signal ratio, with a control signal flat, not every such curve was filed as active; the % refers to the signal ratio;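 note: cells stimulated with 2 nM dexamethasone as agonist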)
# Summary of the method: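 Antagonist-mode qHTS: compound titrations added to GRE-bla HeLa cells, then dexamethasone 2 nM final; 18 h, 37 C. CCF4 FRET fluorescence normalized to dexamethasone and DMSO; IC50 from Hill fit.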
# [13] = qHTS assay for small molecule antagonists of peroxisome proliferator-activated receptor delta signaling (AID 588535; active = well fitted inhibition curve with a large enough effect in the signal ratio, with a control signal flat, not every such curve was filed as active; the % refers to the signal ratio;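 for max response: cells co-treated with a PPAR-delta agonist as stimulator during compound exposure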); settings: HEK293T PPARd-UAS-bla, beta-lactamase FRET ratio, 18 h; 460 nm channel
# Summary of the method: (§1)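 Antagonist-mode beta-lactamase reporter (GeneBLAzer PPAR-delta-UAS-bla) in HEK293T cells, 2% charcoal/dextran FBS, 4000 cells/well. Compound titrations, 18 h at 37 C; CCF4 ratio read, IC50 and efficacy from Hill fits.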
# [14] = molecular target: Peroxisome proliferator-activated receptor delta (Homo sapiens) (UniProt Q03181); experiment: as above
# Sequence of Peroxisome proliferator-activated receptor delta (Homo sapiens) (Q03181 whole entry, looked up): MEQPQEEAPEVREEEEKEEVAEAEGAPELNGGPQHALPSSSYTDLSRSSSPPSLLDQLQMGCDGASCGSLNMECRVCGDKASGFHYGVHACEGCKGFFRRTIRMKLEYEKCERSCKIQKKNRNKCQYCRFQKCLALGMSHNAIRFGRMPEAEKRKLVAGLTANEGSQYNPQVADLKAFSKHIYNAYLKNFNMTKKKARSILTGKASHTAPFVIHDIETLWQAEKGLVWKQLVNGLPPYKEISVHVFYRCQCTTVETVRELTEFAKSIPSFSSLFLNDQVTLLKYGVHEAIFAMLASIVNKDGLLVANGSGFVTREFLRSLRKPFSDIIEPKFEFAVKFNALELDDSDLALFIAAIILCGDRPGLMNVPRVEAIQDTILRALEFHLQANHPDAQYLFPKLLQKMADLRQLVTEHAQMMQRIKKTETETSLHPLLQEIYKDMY
# Summary of the method: as §1
structure (smiles),measurement,setting,value
CC(N)C(=O)OC(C)(C)Cc1ccc(Cl)cc1 (configuration not stated),Potency,[1],inactive
same,Potency,[2],inactive
same,Potency,[3],inactive
same,Potency,[4],inactive
same,Potency,[5],inactive
same,Potency,[6],inactive
Nc1ncnc2c1c(I)cn2[C@@H]1C[C@H](N)[C@@H](O)[C@H]1O,Potency,[1],inactive
same,Potency,[2],inactive
same,Potency,[3],inactive
same,Potency,[4],inactive
same,Potency,[6],10 µM (active)
CCNC(=O)[C@H]1O[C@@H](n2cnc3c(N)nc(NCCc4ccc(CCC(=O)O)cc4)nc32)[C@H](O)[C@@H]1O,Potency,[1],inactive
same,Potency,[2],inactive
same,Potency,[3],inactive
same,Potency,[4],inactive
same,Potency,[5],inactive
same,Potency,[6],inactive
O=C(c1ccc(OCCCc2cnc[nH]2)cc1)C1CC1,Potency,[1],inactive
same,Potency,[2],inactive
same,Potency,[3],inactive
same,Potency,[4],inactive
same,Potency,[5],inactive
NC(N)=NC(=O)c1nc(Cl)c(N2CCCCCC2)nc1N,Potency,[1],inactive
same,Potency,[2],inactive
same,Potency,[3],inactive
same,Potency,[4],inactive
same,Potency,[6],inactive
CCCCCCCCCCCCCCCC(=O)OC(CC(=O)O)C[N+](C)(C)C (configuration not stated),Potency,[1],inactive
same,Potency,[2],inactive
same,Potency,[3],inactive
same,Potency,[4],50.1 µM (active)
CC(C)CC(NP(=O)(O)O[C@@H]1O[C@@H](C)[C@H](O)[C@@H](O)[C@H]1O)C(=O)NC(Cc1c[nH]c2ccccc12)C(=O)O (some centres not stated),Potency,[1],inactive
same,Potency,[2],inactive
same,Potency,[3],inactive
same,Potency,[4],inactive
same,Potency,[5],inactive
same,Potency,[6],inactive
Cc1cc(NC2CCCCC2)nc(-n2nc(C)cc2C)n1,Potency,[1],inactive
same,Potency,[2],inactive
same,Potency,[3],inactive
same,Potency,[4],inactive
same,Potency,[5],inactive
same,Potency,[6],inactive
N=c1ccn2c(n1)O[C@H]1[C@H](O)[C@@H](CO)O[C@H]12,Potency,[1],inactive
same,Potency,[2],inactive
same,Potency,[3],inactive
same,Potency,[4],inactive
same,Potency,[5],inactive
CN1CCc2cccc3c2C1Cc1ccc(O)c(O)c1-3 (configuration not stated),Potency,[1],inactive
same,Potency,[2],inactive
same,Potency,[3],inactive
same,Potency,[4],inactive
Nc1nc(Nc2ccccc2)nc2c1ncn2[C@@H]1O[C@H](CO)[C@@H](O)[C@H]1O,Potency,[1],inactive
same,Potency,[2],inactive
same,Potency,[3],inactive
same,Potency,[4],inactive
same,Potency,[5],inactive
same,Potency,[6],inactive
C=CC(C)=C[C@@]1(C)SC(=O)C(C)=C1O,Potency,[1],inactive
same,Potency,[2],inactive
same,Potency,[3],inactive
same,Potency,[4],inactive
same,Potency,[5],inactive
CNC(=O)[C@H]1O[C@@H](n2cnc3c(NCc4cccc(I)c4)ncnc32)[C@H](O)[C@@H]1O,Potency,[1],inactive
same,Potency,[2],inactive
same,Potency,[3],inactive
same,Potency,[4],inactive
same,Potency,[5],inactive
same,Potency,[6],inactive
Nc1nc(Cl)nc2c1ncn2[C@@H]1O[C@H](CO)[C@@H](O)[C@H]1O,Potency,[1],inactive
same,Potency,[2],inactive
same,Potency,[3],inactive
same,Potency,[4],inactive
same,Potency,[5],inactive
O=C(Nc1ccccc1)c1cc([N+](=O)[O-])ccc1Cl,Potency,[1],inactive
same,Potency,[2],inactive
same,Potency,[3],inactive
same,Potency,[4],inactive
same,Potency,[5],inactive
same,Potency,[7],inactive
same,outcome,[8],inactive
same,Potency,[9],inactive
same,outcome,[10],inactive
same,activation,[11],-2.03% (inactive)
same,Potency,[12],inactive
same,max response,[13],15.1%
same,Potency,[14],inactive
O=C(c1ccc(Cl)cc1)N1CCN(c2ccc([N+](=O)[O-])c3ncccc23)CC1,Potency,[1],inactive
same,Potency,[2],inactive
same,Potency,[3],inactive
same,Potency,[4],inactive
same,Potency,[5],inactive
same,Potency,[6],inactive
COc1cc2nc(N3CCN(C(=O)OCc4ccccc4)C(C(=O)NC(C)(C)C)C3)nc(N)c2cc1OC (configuration not stated),Potency,[1],inactive
same,Potency,[2],inactive
same,Potency,[3],inactive
same,Potency,[4],inactive
same,Potency,[6],inactive
Cc1ccc(S(=O)(=O)/C=C/C#N)cc1,Potency,[1],inactive
same,Potency,[2],inactive
same,Potency,[3],inactive
same,Potency,[4],inactive
CNc1ncnc2c1ncn2[C@@H]1O[C@H](CO)[C@@H](O)[C@H]1O,Potency,[1],inactive
same,Potency,[2],inactive
same,Potency,[3],inactive
same,Potency,[4],inactive
same,Potency,[5],inactive
same,Potency,[6],inactive
CCCCC#Cc1nc(NC)c2ncn([C@@H]3O[C@H](CO)[C@@H](O)[C@H]3O)c2n1,Potency,[1],inactive
same,Potency,[2],inactive
same,Potency,[3],inactive
same,Potency,[4],inactive
same,Potency,[5],inactive
OC[C@H]1O[C@@H](n2cnc3c(Nc4ccccc4)ncnc32)[C@H](O)[C@@H]1O,Potency,[1],inactive
same,Potency,[2],inactive
same,Potency,[3],inactive
same,Potency,[4],inactive
same,Potency,[5],inactive
NS(=O)(=O)C#Cc1ccccc1,Potency,[1],inactive
same,Potency,[2],inactive
same,Potency,[3],inactive
same,Potency,[4],inactive
CCc1c(C(=O)NCCc2ccc(N3CCCCC3)cc2)[nH]c2ccc(Cl)cc12,Potency,[1],inactive
same,Potency,[2],inactive
same,Potency,[3],inactive
same,Potency,[4],inactive
same,Potency,[5],inactive
COc1ccccc1N1CCN(CCN(C(=O)c2ccc(I)cc2)c2ccccn2)CC1,Potency,[1],inactive
same,Potency,[2],inactive
same,Potency,[3],inactive
same,Potency,[4],inactive
same,Potency,[6],inactive
COc1cc(OC)c(/C=C2/C(=O)Nc3ccccc32)c(OC)c1,Potency,[1],inactive
same,Potency,[2],inactive
same,Potency,[3],inactive
same,Potency,[4],inactive
Nc1ncnc2c1ncn2[C@@H]1O[C@H](COP(=O)(O)OP(=O)(O)OP(=O)(O)OP(=O)(O)OC[C@@H]2O[C@H](n3cnc4c(N)ncnc43)[C@@H](O)[C@H]2O)[C@@H](O)[C@H]1O,Potency,[1],inactive
same,Potency,[2],inactive
same,Potency,[3],inactive
same,Potency,[4],inactive
same,Potency,[5],inactive
O=C1NC(=O)/C(=C/c2ccc(-c3ccc(F)cc3O)o2)S1,Potency,[1],inactive
same,Potency,[2],inactive
same,Potency,[3],inactive
same,Potency,[4],44.7 µM (active)
same,Potency,[5],inactive
same,Potency,[6],inactive
